A selection: hits, their analogues and other compounds. The true share with any hit is near 7.9%.
Lassa entry inh = qHTS for Inhibitors of binding or entry into cells for Lassa Virus; Lassa virus pseudotype entry inhibition, cell reporter; Potency, µM (doses to about 37.9 µM), for inactives: top-dose activity change, negative = inhibition, usual class: inhibitors; hit rate 1.2% among 300,000; calls by dose curve; tested in HEK293 cells; also: potency is read from the fitted curve at half-maximal effect; nearly all actives have a fitted effect of over 50% in size
HCMV inh = qHTS Assay for inhibitors of the human cytomegalovirus (HCMV). HFF cells, HCMV-luciferase reporter, 72 h; active compounds read low. activity change, negative = inhibition, % at 57.5 µM. hit rate 4.5% among 410,000. AID 1259415, 2018; in the data active = activity change below about -60%; inconclusive = no clear call, values can overlap the other calls; inactive = above about -39%
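Steps: HFFs plated, 16 h 37C; compounds added; HCMV-luciferase added to MOI 1 PFU/cell; 72 h 37C; OneGlo reagent, 5 min room temperature; luminescence read, normalized to controls.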
MARV entry inh = qHTS for inhibitors of binding or entry into cells for Marburg Virus; Potency, µM (top dose mostly 37.8 µM), for the others: at the top dose activity change, negative = inhibition, actives largely listed as inhibitors; AID 540276, 2011; Marburg virus pseudotyped entry inhibition, cell reporter; hit rate 1.8% among 300,000; calls by dose curve; tested in HEK293 cells; also: potency is read from the fitted curve at half-maximal effect
FMDV inh = High Throughput Screening for Foot and Mouth Disease Virus Antivirals; hit rate 1.2% among 410,000; FMDV antiviral cell-based qHTS; Potency, µM (highest dose often 57.9 µM), inactives show at the highest dose activity change, negative = inhibition, actives largely listed as inhibitors; calls by dose curve; tested in HEK293T cells; also: read-out not given here; potency is read from the fitted curve at half-maximal effect; nearly all actives have a fitted effect of over 45% in size
HCV inh = qHTS Assay for Inhibitors of Hepatitis C Virus (HCV); Huh7.5.1 HCVcc-Cre infection, luciferase reporter, 44 h; Potency, µM (highest dose often 41.8 µM), for the others: top-dose activity change, negative = inhibition, usual class: inhibitors; hit rate 3.4% among 340,000; active = well fitted inhibition curve with a large enough effect; inconclusive = small, poorly fitted or top-dose-only effect, or another doubt; inactive = no such curve, though single readings can be large or run the other way; also: potency is read from the fitted curve at half-maximal effect
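Luciferase read-out (15 sec integration) after a 15 min room-temperature substrate step quantifies HCVcc-Cre infection. Cells, 1,000 per well, had compound added 4 h post-plating, then virus at ~0.5 moi, and were cultured 44 h.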
Active calls of the source: *; ? = inconclusive; . = not tested or not shown; [ ] = another dose, or the depositor's remark. % is scaled to controls: 0 for no effect and ±100 for the full control effect.

SMILES	Lassa entry inh	HCMV inh	MARV entry inh	FMDV inh	HCV inh
Cc1ccc(C)c(N2CCN(CCCNC(=O)c3ccc4nc(N5CCCCC5)sc4c3)CC2)c1	?	98	?	-53%	.
Cc1c(-c2ccccc2)nc2c(Cl)cccc2c1C(=O)OCC(=O)c1ccc(F)cc1	-2%[46.1 µM]	-12	10%[46.1 µM]	?	.
CC(C)[C@H](NS(=O)(=O)c1cccc(C(F)(F)F)c1)C(=O)OCC(=O)NC(=O)NCc1ccco1	-9%	5	?	-11%	11µM*
COc1cccc(CNc2nc3cc(-c4ccccc4)sc3c(=O)n2C)c1	.	-65*	.	0%	.
NC(=S)NNc1cccc2cccnc12	-23%	12	-9%	-12%	?
N#CC1CCCc2c1[nH]c1ccc([N+](=O)[O-])cc21 (stereo not drawn)	?	-32	10µM*	-18%	?
CC(=O)N1c2ccccc2C(C)CC12CCCCC2 (stereo not drawn)	9%	-21	3%	?	26%
N#C/C(=C\c1cccnc1)C(=O)Nc1ccc(C(=O)O)cc1	0%[46.1 µM]	27	16%[46.1 µM]	33%	12%
CC1C(=O)O[C@@H]2C[C@@H](C)[C@@H]3CCC(=O)[C@@]3(C)[C@@H](O)[C@H]12 (stereo partly drawn)	.	-7	.	-23%	18%
COc1ccc(OC)c(Nc2ncnc3ccccc23)c1	12%	-23	?	16%	?
CC(=O)c1cccc(NC(=O)CCc2c(C)nc3nc(CN)nn3c2C)c1	-2%[46.1 µM]	4	?	-7%	.
CCOc1ccc(N2C(=O)CNC2=S)cc1	-3%	-22	-22%[46.1 µM]	-3%	8%
O=C(O)CCCN1C(=O)/C(=C\C(Cl)=C\c2ccccc2)SC1=S	.	-99*	.	?	?
CC(C)c1ccc(C2c3c(-c4ccccc4O)n[nH]c3C(=O)N2CCc2ccccc2)cc1 (stereo not drawn)	?	-100*	?	-7%	.
COc1cc2c(cc1OC)-c1cc(NC3CCCCCCC3)nc(=O)n1CC2	14µM*	-17	?	0%	-11%
Cc1cc(Br)ccc1NC(=O)CNC(=O)Cn1ncc(Cl)c(Cl)c1=O	.	-101*	-26%[46.1 µM]	6.3µM*	2.2µM*
COc1ccc(Oc2ccc3c(-c4ccccc4F)noc3n2)c(F)c1	.	0	.	.	.
COc1ccc(NC(=O)c2[nH]c(C)c(C(C)=O)c2C)cc1S(=O)(=O)N1CCOCC1	0%	161	8%	-17%	?
CN(N)c1nc(-c2ccccc2)cc(-c2ccccc2)n1	0%	?	9%	-24%	?
CCc1ccc2c(c1)C(=O)CCC2	26%[46.1 µM]	-19	1%[46.1 µM]	12%	22%
O=c1[nH]c(-c2ccccc2)cn1C1CCN(Cc2ccc(-c3nc4ccc(Br)cc4nc3-c3ccccc3)cc2)CC1	.	-5	.	.	.
Cc1cnc(C)c(-c2ccc(O)c(CN3CCN(C=O)CC3)c2)n1	.	.	.	-11%	.
Cc1ccc(NC(=O)C2CCN(S(=O)(=O)c3ccc4c(c3)NC(=O)C(C)S4)CC2)cc1Cl (stereo not drawn)	.	-99*	.	?	?
COc1ccccc1-c1cc(C(F)(F)F)nc(S(=O)(=O)CCCC(=O)Nc2cccnc2Cl)n1	?	-90*	?	14µM*	?
c1cc(-c2sc(-c3ccncc3)c(-c3ccncc3)c2-c2ccncc2)ccn1	-2%	-79*	?	-26%	-27%
SMILES	Lassa entry inh	HCMV inh	MARV entry inh	FMDV inh	HCV inh
CCOc1ccc(/C=C2/SC(=S)N(CCC(=O)Nc3ccc(C(=O)O)cc3)C2=O)cc1	.	6	.	64%	18%
COc1cccc(/C=C/C(=O)OCC(=O)Nc2ccc3c(c2)OCO3)c1	.	-97*	.	-10%	.
O=S(=O)(Nc1ncccn1)c1ccc(NC(=S)N2CCN(Cc3ccc(F)cc3Cl)CC2)cc1	-8%	-35	-20%	-11%	16%
COc1ccc(-c2cc(C(=O)Nc3c(C)nn(Cc4ccc(Cl)cc4)c3C)no2)cc1	-6%	?	23µM*	?	?
CCOC(=O)CCCc1ccc(/C(C)=N/NC(=S)NC)cc1	.	-95*	6%	-21%	-26%
C[C@H]1Cc2c(COc3ccccc3)nc3c(c2CO1)CN(C(=O)c1cccnc1)CC3	?	.	7%[14.2 µM]	.	.

Screening results: PubChem, National Center for Advancing Translational Sciences (NCATS)
